Bioassay records from PubChem BioAssay.
BoNT F protease: blocks Botulinum neurotoxin F light chain protease; inhibition, % at 10 µM; Multiplex microsphere protease cleavage assay, flow cytometry; actives 0.22% (n = 360,000); in the data active = inhibition above about 35%, passing the limit was not always enough; inconclusive = no clear call, values can overlap the other calls; also: plate controls were buffer without enzyme for full effect and enzyme alone for no effect
BoNT A protease: inhibitors of Botulinum neurotoxin A light chain protease; actives 0.17% (n = 360,000); inhibition, % at 10 µM; AID 588499; multiplex microsphere protease substrate cleavage, flow cytometry; also: plate controls were buffer without enzyme for full effect and enzyme alone for no effect
Anthrax LF inh2: inhibitors of Bacillus anthracis lethal factor protease; P15917; multiplex microsphere protease cleavage assay, LF; inhibition, % at 10 µM; actives 0.12% (n = 360,000); also: plate controls were buffer without enzyme for full effect and enzyme alone for no effect
PriA SSB inh: inhibitors of Klebsiella pneumoniae PriA binding to SSB C-terminal tail | AlphaScreen SSBct-PriA binding, biotinylated peptide | inhibition, % at 33 µM | actives 0.6% (n = 430,000) | AID 1272365; in the data active = inhibition mostly above about 37%, no sharp cut-off; inactive = mostly below about 20%;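 also: plate controls were negative control peptide for no effect and reference peptide for full effect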
MazF activator: increases E. coli MazEF RNase cleavage of RNA; P0AE70; FAM/BHQ RNA-DNA oligo cleavage fluorescence, 5 h; activation, % at 20 µM; actives 0.32% (n = 350,000); in the data active = activation above about 50%
Target sequence (P0AE70 whole entry, looked up): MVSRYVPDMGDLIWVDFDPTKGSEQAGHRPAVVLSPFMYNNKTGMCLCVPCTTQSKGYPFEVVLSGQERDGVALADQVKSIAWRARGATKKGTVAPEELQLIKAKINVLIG
Autofluor counter: counter-screen for toxin protease inhibitors: compound fluorescence. compound autofluorescence counterscreen, microsphere flow cytometry; stronger effect = higher value. fluorescence intensity (concentration not given with the values). actives 3.1% (n = 360,000); in the data active = fluorescence intensity above about 16000; inconclusive = no clear call, values can overlap the other calls
Starred values were filed as active, the others as inactive; i = inactive; ? = inconclusive; . = no result given; ! = not active in a repeat. A selection: hits, their analogues and other compounds. The true share with any hit is near 3.3%. Rule as the data show it, unless noted: active = inhibition above about 30%; inconclusive = no clear call, values can overlap the other calls; inactive = below that.

SMILES	BoNT F protease	BoNT A protease	Anthrax LF inh2	PriA SSB inh	MazF activator	Autofluor counter
C[C@@H](Cc1ccco1)NS(=O)(=O)CCN1C(=O)CCCC1=O	.	.	.	-9	.	.
CN(C)S(=O)(=O)c1ccc(S(=O)(=O)NCc2ccc3c(c2)OCO3)cc1	38*	4	2	-8	-18	2948
C[C@H]1CCC[C@@H](O)CCC/C=C/c2cc(O)cc(O)c2C(=O)O1	-4	-3	-4	-4	3	20416*
COc1cc(/C=N/n2nnnc2N)ccc1O	-9	-3	-5	.	4	23466*
CCOC(=O)CSc1nc2cc(C)ccc2cc1C#N	7	1	-1	-11	628*	3896
COc1ccc(C)c2sc(N(CCN(C)C)C(=O)c3ccc4ccccc4c3)nc12	2	0	0	43*!	16	5806
O=C(Nc1nnc(-c2cccs2)o1)C1CC(=O)N(c2ccc(F)cc2)C1 (configuration not stated)	.	.	.	27*!	.	.
Cc1ccccc1NC(=S)NN=Cc1ccc(O)cc1O	.	.	.	50*	.	.
COc1ccc(-c2ccc(=O)n(CCCNC(=O)c3c(F)cccc3Cl)n2)cc1	.	.	.	-14	.	.
O=C(Cc1ccc(Cl)cc1)NCC1COC2(CCCCC2)O1 (configuration not stated)	.	.	.	2	.	.
Cc1cccc(-c2nc(SCC(=O)NC3CCCC3)c3c(=O)n(C)c(=O)n(C)c3n2)c1	.	.	.	-2	.	.
COc1ccc(S(=O)(=O)NCC2CCN(Cc3ccco3)CC2)cc1Cl	.	.	.	-16	.	.
O=C(NC[C@@](O)(c1ccco1)C1CC1)C1(c2ccccc2)CCOCC1	.	.	.	-8	.	.
O=C(Nc1ccccc1F)N(CCc1cccs1)Cc1ccoc1	.	.	.	18	.	.
CCOC(=O)CSC1=NC(=O)/C(=C\c2ccc(OC(C)=O)cc2)S1	-30	-4	-10	-2	65*	9921
O=c1[nH]c(CSc2nc3ccccc3[nH]2)nc2c1cnn2-c1ccccc1	1	1	-2	7	-2	10068
CSC1CC2CCC(C1)N2C(=O)c1cc(-c2cccs2)[nH]n1 (configuration not stated)	.	.	.	-13	.	.
COC(=O)c1c(NC(=O)CN2CCN(Cc3ccc4c(c3)OCO4)CC2)sc(C)c1C	-9	0	13	7	22	?
COc1ccc(-c2cn[nH]c2-c2ccc(O)cc2O)cc1	2	-1	-10	5	0	3989
Cc1c(NC(=O)CSc2ccc(Cl)cc2)cccc1-c1nc2cc(Cl)ccc2o1	-2	0	0	10	129*	2529
CCOCc1nnc(NC(=O)CSCc2ccccc2)s1	4	?	-2	-4	1	20554*
NC(=O)Cc1csc(NC(=O)Cn2ccc3ccccc32)n1	.	.	.	-7	.	.
CCCCn1c(CN2CCN(c3cccc(Cl)c3)CC2)nc2c1c(=O)[nH]c(=O)n2C	-10	-1	-5	-2	2	12895
CCn1ncc(C2=NOC(C(=O)Nc3ccc(C)cc3)C2)c1C (configuration not stated)	13	0	1	-10	4	4558
CCOc1cc(C)nc(Oc2ccc(=O)[nH]n2)n1	2	?	-4	-10	5	23697*
SMILES	BoNT F protease	BoNT A protease	Anthrax LF inh2	PriA SSB inh	MazF activator	Autofluor counter
Cc1ccccc1NC(=S)N(CCCN1CCOCC1)Cc1ccccn1	39*	5	0	4	-3	2551
O=C(c1ccncc1)N1CCC(CNC(=O)C2(c3ccccc3)CCOCC2)CC1	.	.	.	-4	.	.
COc1ccc(Br)cc1C1NC(=O)NC1=O (configuration not stated)	.	.	.	47*	.	.
COc1ccc(CNC(=O)c2cc(-c3ccccc3OC)on2)cc1	-3	0	0	-14	-8	10809
Cc1nnsc1C(=O)Nc1nc(-c2ccccn2)cs1	.	.	.	136*	.	.
CCOCCc1nnc(NC(=O)C(C)Oc2ccccc2)s1 (configuration not stated)	-9	0	0	-12	-3	4670
Cc1nn(Cc2ccc(F)cc2)c(C)c1NC(=O)c1cc(-c2ccc3c(c2)OCO3)on1	-4	-1	-5	5	-69	11194
NC(=O)CSc1nc(-c2ccccc2)cc(C(F)(F)F)n1	.	.	.	3	.	.
O=C(Oc1ccc(-c2ccccc2)cc1)N1CCOCC1	-2	?	0	-16	1	21166*
O=C(O)[C@H]1CCCC[C@H]1C(=O)NCCNC(=O)[C@@H]1CCCC[C@@H]1C(=O)O	-5	?	-2	-4	-11	23932*
O=C(CN1CCCc2ccccc21)NC(=O)NCc1ccccc1	-6	0	0	-3	-7	4999
CCc1ccccc1N1C(=O)c2cccc3c(N4CCOCC4)c([N+](=O)[O-])cc(c23)C1=O	-11	-5	-6	21	9	24654*
CCOC(=O)C1CCN(S(=O)(=O)c2ccc3c4c(cccc24)C(=O)N3)CC1	-1	-1	-6	-2	3	6168
CCOc1ccc(C(=O)CSc2nc3cc(C(=O)NC(C)C)ccc3c(=O)n2CC(C)C)cc1	.	.	.	-7	.	.
COc1ccccc1[C@H](CNC(=O)Cc1c(F)cccc1Cl)OC	.	.	.	-8	.	.
CNc1cc(C(F)(F)F)nc(-c2ccccn2)n1	3	?	0	0	7	19306*
Cc1ccc(N2CCCS2(=O)=O)cc1NC(=O)c1cnoc1C	.	.	.	-3	.	.
Cc1cc(-c2ccncc2)nn1CCNC(=O)c1cncc(Br)c1	.	.	.	-2	.	.
Nc1c(C(=O)N2CCCC2)nsc1C(=O)NCc1ccccc1F	.	.	.	3	.	.
Cc1c(NS(=O)(=O)N2CCCCC2)c(=O)n(-c2ccccc2)n1C	0	0	0	-2	-9	16324*
O=C([C@H]1CC(=O)N(c2ccc(Cl)cc2)C1)N1CCC(Oc2cnccn2)CC1	.	.	.	-3	.	.
Nc1nnc(CC(=O)N/N=C/c2ccc(-c3ccc(F)cc3)o2)s1	38*	4	?	i	4	4152
COc1ccccc1/C=C/C(=O)OC(C)CN1CCOCC1 (configuration not stated)	-4	-3	-3	-3	1	21922*
CC(C)(Oc1ccc(Cl)cc1)C(=O)NCc1ccncc1	-1	0	-4	-10	0	20771*
O=C(Nc1nc(-c2ccccc2)ns1)c1cccs1	-6	-5	-1	-6	0	22042*
Cc1cc(C)c(S(=O)(=O)NCCc2ccc3c(c2)CCCN3C)cc1C	.	.	.	40*	.	.
